According to PMC4552634, “A New Set of Chemical Starting Points with Plasmodium falciparum Transmission-Blocking Potential for Antimalarial Drug Discovery” (PLoS ONE, 2015):
In all, about 13,000 compounds went through this assay and about 3,200 (25%) showed an effect of 50% or more. The list shows a part of the results.

tested on: P. falciparum stage V gametocytes; design: BacTiter-Glo ATP luminescence viability of purified stage V gametocytes in 384-well plates, per cent inhibition versus DMSO; details: 48 h, 5 µM; inhibitor

| SMILES | % Inhibition [%] |
| --- | --- |
| Cc1cccc2c(N=NC(=S)N(C)C)c(O)[nH]c12 [TCMDC-137626] | -58.93 |
| CC(C)(C)c1ccc2nc(-c3ccc(/C=C/C(=O)NC4CCN(Cc5ccccc5)CC4)cc3)[nH]c2c1 [TCMDC-140456] | 48.62 |
| CNC(=O)c1ccccc1Nc1nc(Nc2ccc(N3CCOCC3)cc2)ncc1Cl [TCMDC-134144] | -63.52 |
| Cc1c(Cc2ccc(F)cc2)c(Cl)nc2nc(N)nc(N)c12 [TCMDC-137680] | -6.829 |
| COc1ccc2c(C)cc(NCCCN(C)C)nc2c1 [TCMDC-124046] | 8.685 |
| O=C(C=Cc1ccc(Cl)c(Cl)c1)NCCCCCN1CCCC(CCCNC(=O)C2CC2c2ccccc2)C1 (stereo not drawn) [TCMDC-139578] | 25.82 |
| Oc1ccc(-c2cc(COc3ccccc3C(F)(F)F)c(C3=CCNCC3)cc2COc2ccccc2C(F)(F)F)cc1 [TCMDC-134520] | 89.52 |
| CC1=C(C(=O)OC(C)C)C(c2ccccc2Cl)C2=C(CC(c3ccccc3)CC2=O)N1 (stereo not shown) [TCMDC-125608] | 34.25 |
| COc1cc2c(cc1OC)CN(CCc1ccc(NC(=O)c3cc4cc(OC(F)(F)F)ccc4[nH]3)cc1)CC2 [TCMDC-138250] | 36.42 |
| COc1ccc2ncc(F)c(CCN3CC[C@@H](CNCc4nc5c(cc4C)SCC(=O)N5)C3)c2n1 [TCMDC-136056] | 97.91 |
| O=C(Nc1ccc(Cl)c(Cl)c1)N1CCC(NCc2cccc([N+](=O)[O-])c2)CC1 [TCMDC-141277] | 22.25 |
| O=C(O)C(F)(F)F.c1cc(-c2ccc(CNC3CCOCC3)cc2)cc(-c2nc3ccccc3[nH]2)c1 [TCMDC-132572] | 48.89 |
| CC(=O)OCCN1C(=O)c2ccc3c4c(ccc(c24)C1=O)C(=O)N(CCOC(C)=O)C3=O [TCMDC-123488] | 10.44 |
| COc1ccccc1CNC(=O)CCn1c(=O)[nH]c2ccsc2c1=O [TCMDC-123587] | 30.03 |
| CCc1ccc(-c2nc3cc(NC(=O)c4cc([N+](=O)[O-])cc([N+](=O)[O-])c4)ccc3o2)cc1 [TCMDC-124220] | -7.299 |
| O=C(Nc1ccc(OC2CCN(CC3CC3)CC2)c(Cl)c1)c1ccc2ncccc2c1 [TCMDC-134273] | 41.88 |
| CNC(=O)/C=C/c1cc(NC(=O)Nc2cc(C)nc3c(F)cccc23)ccc1OC [TCMDC-140324] | -6.922 |
| Cc1ccnc(NC(c2cccc(Cl)c2Cl)c2ccc3cccnc3c2O)c1 (stereo not drawn) [TCMDC-123997] | 94.28 |
| CCCCN1C(=O)C(c2ccccc2)(c2ccccc2)N=C1N [TCMDC-142007] | 12.88 |
| O=C(N[C@@H](CC1CCCCC1)C(=O)NCCN1CCCC1)c1ccc(O)c(-c2cccc(C(F)(F)F)c2)c1 [TCMDC-140811] | 39 |
| CCOC(=O)C(C)(C)Oc1ccc(C(=C2CC(C)(C)CC(C)(C)C2)c2ccc(O)cc2)cc1 [TCMDC-135525] | -61.64 |
| Fc1cc(Cl)ccc1Nc1ccnc2cc(-c3scnc3CNCCN3CCOCC3)ccc12 [TCMDC-138442] | 15.08 |
| COc1ccc(CN2CCC(CNCC(c3ccccc3)c3ccccc3)CC2)cc1 [TCMDC-141342] | 89.13 |

| SMILES | % Inhibition [%] |
| --- | --- |
| COc1cc(OC)c(OC)cc1CN1CCC2(CC1)CN(Cc1ccc(Cl)c(Cl)c1)C(=O)O2 [TCMDC-132175] | 23.65 |
| O=C(NCc1ccc(F)cc1)Nc1cccc(-c2ccc(-c3nc4ccccc4[nH]3)cc2)c1 [TCMDC-133300] | 7.874 |
| CC(=NNC(=S)Nc1ccccc1Cl)c1ccccn1 [TCMDC-124278] | 2.359 |
| COc1ccc2nc3cc(Cl)ccc3c(NCc3ccccc3)c2c1.Cl [TCMDC-137663] | -68.8 |
| Nc1nc(N)c2c(ccc3nn(Cc4cccnc4)cc32)n1 [TCMDC-137968] | -0.02415 |
| O=C(NCc1ccc(Cl)c(Cl)c1)c1ccc(-c2nc3ccc(Cl)cc3[nH]2)cc1 [TCMDC-140441] | 19.73 |
| Cc1cc(N[C@@H](CC(C)C)C(=O)NC2CCCC2)nc(NCc2ccccc2C)n1 [TCMDC-134908] | -12.42 |
| CCC(C)(C)NC(=O)C(c1cccc(OC)c1)N(C(=O)CNC(=O)c1cccs1)c1ccc2c(c1)OCCO2 (stereo not shown) [TCMDC-125637] | 1.141 |
| O=C(c1ccc(-c2cccc(-c3nc4cc(F)ccc4[nH]3)c2)cc1)N1CCCCC1CN1CCC(O)C1 (stereo not shown) [TCMDC-132344] | 80.27 |
| Cc1[nH]c(C)c(-c2ccc(OCc3ccc(F)cc3)nc2)c(=O)c1Br [TCMDC-135657] | 60.6 |
| COc1ccc(CNC2CCN(C)CC2)cc1-c1ccc(S(=O)(=O)NC2CCC2)c(C)c1 [TCMDC-132270] | 86.28 |
| Fc1cccc(COc2ccc(Nc3ncnc4ccc(-c5nnc(C(F)(F)F)o5)cc34)cc2Cl)c1 [TCMDC-138162] | -34.34 |
| CCN1CCC(N2CCC(n3c(C)nc4cc(C(F)(F)F)ccc43)CC2)CC1 [TCMDC-124671] | 0.4186 |
| O=C(/C=C/c1ccc(Cl)c(Cl)c1)NCCCCCN1CCCC(C(=O)Nc2ccc(Cl)c(Cl)c2)C1 (stereo not shown) [TCMDC-136126] | 74.26 |
| COCCNC(=O)c1ccc(OC2CCN(Cc3ccc(F)c(F)c3)CC2)c(Cl)c1 [TCMDC-124653] | 4.866 |
| Cc1ccc(C(=O)Nc2cccc(-c3ccc(N4CCN(C)CC4)nn3)c2)cc1[N+](=O)[O-] [TCMDC-124931] | 60.61 |
| CC(C)(C)C(C)(C)Cc1ccc(O)c(CN2CCN(c3ccccc3)CC2)c1 [TCMDC-125678] | -31.97 |
| O=C(NCc1ccco1)c1ccc(CN2CCN(C(c3ccccc3)c3ccccc3)CC2)cc1 [TCMDC-140763] | -11.73 |
| Cc1ccc(NC(=O)NC2CCN(c3ccnc4ccccc34)C2)cc1 (stereo not shown) [TCMDC-133576] | -20.26 |
| CN(C)CCCc1cc2c(cc1Cl)CCN2C(=O)Nc1ccc(-c2ccncc2)c2ccccc12 [TCMDC-139215] | -22.47 |
| O=c1cc(NCCCNC(c2ccccc2)c2ccc(Cl)c(Cl)c2)[nH]c2ccccc12 (stereo not shown) [TCMDC-139318] | 54.86 |
| CC(C)N1CCC(NC(=O)N2CCCN(c3ncnc4cc(-c5ccc(Cl)cc5)sc34)CC2)CC1 [TCMDC-134390] | -12.69 |
| CCC(=O)N1CCc2cc(Br)cc(S(=O)(=O)N3CC(C)CC(C)C3)c21 (stereo not shown) [TCMDC-123873] | -4.792 |

| SMILES | % Inhibition [%] |
| --- | --- |
| Brc1ccsc1-c1nc(NC2CCN(Cc3ccccc3)CC2)no1 [TCMDC-134188] | 10.75 |
| NC(N)=Nc1ccc(OCCCCCOc2ccc(N=C(N)N)cc2Br)c(Br)c1 [TCMDC-137543] | 77.55 |
| CCOC(=O)CCc1cc(F)c(F)c(OC[C@H](O)CNC(C)(C)C(O)c2ccc3ccccc3c2)c1 (stereo partly drawn) [TCMDC-141731] | -25.49 |
| CCCCCCCCn1ccc(=N)cc1 [TCMDC-125630] | 13.04 |
| O=C(NC(c1ccccc1)c1ccc2cccnc2c1O)c1ccccc1 (stereo not shown) [TCMDC-123701] | 103.7 |
| CN1CCC(C(=O)Nc2ccc(-c3ccc(-c4nc5ccccc5[nH]4)cc3)cc2)CC1 [TCMDC-132187] | 59.64 |
| O=C(Nc1ccc(Cl)cc1)Nc1ccc(-c2csc(-c3nc4ccccc4[nH]3)c2)cc1 [TCMDC-133174] | 10.18 |
| NC(=O)c1cccc(Nc2nccc(Nc3ccc(Oc4c(Cl)cccc4Cl)c(Cl)c3)n2)c1 [TCMDC-138594] | -30.34 |
| c1cncc(CCNCc2ccc(-c3ccc(CNC4Cc5ccccc5C4)cc3)cc2)c1 [TCMDC-141458] | 22.23 |
| COc1ccccc1N1CCN(CCCCNC(=O)c2ccc(NC(=O)c3ccc(C(F)(F)F)cc3)cc2)CC1 [TCMDC-138110] | -20.18 |
| CN1CCCc2ccc(NC(=O)c3cnc(-c4ccccc4)cn3)cc21 [TCMDC-141218] | -34.46 |
| C[C@@H](Oc1cc(-n2cnc3cc(SCCN4CCN(C)CC4)ccc32)sc1C(N)=O)c1ccccc1Cl [TCMDC-135452] | 29.32 |
| CC1CN=C(c2ccc(NC(=O)c3ccc(C(=O)Nc4ccc(C5=NCC(C)N5)cc4)cc3)cc2)N1 (stereo not drawn) [TCMDC-137474] | 8.984 |
| CCN(CCNS(C)(=O)=O)c1ccc(N)c(C)c1 [TCMDC-125836] | 123.9 |
| CC(O)C1CCCCN1C(=O)c1cccc(-c2cccc(-c3nc4cc(F)ccc4[nH]3)c2)c1 (stereo not shown) [TCMDC-132339] | 25.33 |
| Cc1noc(C)c1-c1ccc2c(Nc3ccccc3C(C)(C)C)c(C(=O)NCc3ccc(C(F)(F)F)cc3)cnc2c1.Cl [TCMDC-136348] | -20.49 |
| COC(=O)c1ccc(CC(C)NCC(O)c2cccc(OC(F)(F)F)c2)cc1 (stereo not shown) [TCMDC-131487] | 26.86 |
| CCCCCc1cc(O)c2c3c(c(=O)oc2c1)CN(C)CC3 [TCMDC-124170] | 9.829 |
| COc1ccc(NC(=O)c2csc(-c3cc(NC(=O)c4ccnc(N5CCCC5)c4)ccc3C)c2)cc1N1CCN(C)CC1 [TCMDC-136374] | 23.12 |
| C=C(C)CSc1nc2c(c(=O)n1CCc1ccccc1)C1(CCCC1)Cc1ccccc1-2 [TCMDC-123892] | 66.35 |
| Fc1ccc(CNc2ncc(-c3ccsc3)c(-c3nccs3)n2)cc1 [TCMDC-125372] | 57.46 |
